Shown are actives, neighbours in structure and some others; about 2.3% of the full set was active somewhere.
PfM18AAP inh: blocks P. falciparum M18 aspartyl aminopeptidase; recombinant PfM18AAP, H-Glu-NHMec fluorogenic cleavage; inhibition, % at 7.35 µM; 1.2% of 290,000 active; AID 1822;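 active means inhibition above the campaign mean inhibition over all tested compounds plus 3 SD, cut at about 28% in these data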
Kir21 inh: Kir2.1 (mouse) channel inhibition | P35561 | HEK293-Kir2.1, FluxOR thallium flux fluorescence; hits give low values | B-score at 10 µM | 0.85% of 310,000 active | AID 1672;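 active means fluorescence ratio B-score at or below minus 3 SD of library scores, with starting-brightness B-score within 2 SD, cut at about -4.2 in these data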;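 further: channel flux triggered by added potassium and thallium sulfate stimulus; B-score of peak minus minimum fluorescence over baseline after thallium stimulus; more negative B-score means stronger Kir2.1 block with less thallium influx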
FID counter: counter-screen for HCV NS3 helicase inhibitors: DNA intercalator displacement; DNA fluorescent intercalator displacement, fluorescence; AID 1845; inhibition, % at 7.9 µM; 0.17% of 290,000 active; in the data active means inhibition above about 37%;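 further: higher means more ethidium bromide displaced from hairpin DNA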
Rce1 inhib: yeast Ras-converting enzyme inhibition | yeast membranes, quenched prenylated peptide cleavage fluorescence | calls only | 0.27% of 290,000 active | AID 2563;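 active means fall in fluorescence gain of 50% or more versus controls, with final raw signal at or below 3038400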
Target sequence (Q03530 whole entry, looked up): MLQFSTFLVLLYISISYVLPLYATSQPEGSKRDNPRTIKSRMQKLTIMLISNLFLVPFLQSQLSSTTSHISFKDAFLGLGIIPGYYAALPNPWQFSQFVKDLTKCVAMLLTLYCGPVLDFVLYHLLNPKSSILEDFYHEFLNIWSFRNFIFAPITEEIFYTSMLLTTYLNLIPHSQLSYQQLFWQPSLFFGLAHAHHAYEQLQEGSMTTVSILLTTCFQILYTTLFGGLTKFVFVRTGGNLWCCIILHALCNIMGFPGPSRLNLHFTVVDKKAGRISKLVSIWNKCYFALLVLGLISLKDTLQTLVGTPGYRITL
A number is an active result; 0 = inactive; - = no result shown; + = active, no number; ! = a repeat was not active.

SMILES	PfM18AAP inh	Kir21 inh	FID counter	Rce1 inhib
COc1ccc(CN2CCN(Cc3ccc(Br)cc3)CC2)c(OC)c1OC	0	-4.77	0	0
CSc1ccccc1C(=O)N(C)C(c1ccccc1)c1ccccc1	0	0	0	0
Cc1ccc(-n2c(Cn3c(C)nc4ccccc43)n[nH]c2=S)cc1	32.8	0	0	0
COc1ccc(C)cc1Nc1c2c(nc3ccccc13)CCC2	0	-9.3	0	0
COc1ccc(-c2csc(Nc3ccc(C)cn3)n2)cc1OC	0	0	0	0
CN(C)CCNC(=O)COc1ccc(C23CC4CC(CC(C4)C2)C3)cc1	0	-6.53	38.0	0
C=CCNCc1cccn1-c1sc2c(c1C#N)CCCC2	0	0	0	0
COc1ccc(C2Nc3ccccc3C(=O)N2Cc2ccccc2)cc1COc1ccccn1 (configuration not stated)	0	0	0	+
Cc1nc2cc(-c3ccc(Cl)cc3)nn2c(NCCN(C)C)c1C	0	-4.6	0	0
NC(N)=NC(=O)c1nc(Cl)c(N)nc1N	0	0	0	+!
Cc1ccccc1S(=O)(=O)Oc1cccc2c(O)cccc12	0	-4.3	0	0
COc1cccc(OC)c1OCCN(C)C	31.2	0	0	0
COc1cc(OC)c(C2CC(=O)N3CN(c4ccccc4C)CSC3=C2C#N)cc1OC (configuration not stated)	43	0	0	0
O=C(NCCOc1nc(N2CCCCC2)nc(N2CCCCC2)n1)Nc1ccccc1	0	0	0	0
COc1cccc(CN(C)CC2CCCN(CCc3ccccc3C)C2)c1 (configuration not stated)	0	-6.5	0	0
COCc1c(C(=O)N/N=C(/C)c2ccc(OCc3ccccc3)cc2)nnn1-c1nonc1N	0	0	0	0
CC(C)(C)Nc1c2ccccc2nc2ccccc12	0	-4.5	0	0
COC(=O)CCCCC1SCC2NC(=O)NC21 (configuration not stated)	0	0	0	0
CN(C)CCSc1nc(-c2ccccc2)nc2c1CCC2	0	0	0	0
Fc1ccc(Nc2c3c(nc4ccccc24)CCC3)cc1	0	-5.1	0	0
COc1cc(CN2CCN(Cc3ccc(SC)cc3)CC2)cc(OC)c1O	0	0	0	0
CC[n+]1c(/C=C2\Sc3ccccc3N2C)ccc2cccc(C)c21	0	0	0	0
CCCN(C(=O)CSc1nc2cc(S(=O)(=O)N(CC)CC)ccc2o1)C1CCS(=O)(=O)C1 (configuration not stated)	-	0	-	0
COc1ccc(N(CC(=O)NCc2ccccc2OC)S(=O)(=O)c2ccccc2)cc1	0	0	0	0
O=S(=O)(NCCC1CC1(Cl)Cl)c1ccccc1 (configuration not stated)	0	0	0	0
SMILES	PfM18AAP inh	Kir21 inh	FID counter	Rce1 inhib
CCCc1ccc(-c2cc(C(=O)NN3CCOCC3)c3ccccc3n2)cc1	0	0	0	0
CCOc1ccccc1CNC(=O)c1cc2occc2n1C	0	0	0	+
COc1ccc(F)c(CN2CCC(CO)(Cc3cccc(C(F)(F)F)c3)CC2)c1	0	0	39	0
Cc1ccc(-n2nc3c(=O)n(CCCC(=O)N4CCC(C)CC4)nc(C)c3c2C)cc1	0	0	0	0
O=C(NCc1n[nH]c(=S)n1-c1ccc(F)cc1)c1ccc(S(=O)(=O)N2CCOCC2)cc1	28	0	0	0
CCn1c(C)nc2cc(C(=O)NNC(=S)Nc3ccccc3OC)ccc21	0	0	0	0
CCN(C(=O)CSc1nc2cc(S(=O)(=O)N(CC)CC)ccc2o1)C1CCS(=O)(=O)C1 (configuration not stated)	28	0	0	0
CN(c1ccccc1)c1ccc(/C=C/[N+](=O)[O-])cc1	0	-11	0	0
CCOC(=O)C1=C(C)N(CC)C(=S)NC1c1ccc(Cl)cc1 (configuration not stated)	0	-7.1	0	0
COc1ccc(C2CC(=O)N3CN(Cc4ccco4)CSC3=C2C#N)cc1 (configuration not stated)	30	0	0	0
COc1ccccc1-n1nnnc1SCC(=O)Nc1ccc(C)c(N)c1	0	0	0	0
C/C(=N\S(=O)(=O)c1ccc(C)cc1)Nc1cc(C(C)C)c(O)cc1C	29	0	0	0
CC1=C(C(=O)O)N2C(=O)C(NC(=O)c3nn(C)cc3Cl)C2SC1 (configuration not stated)	0	0	0	0
COc1cc(/C=C/C(=O)c2cccc([N+](=O)[O-])c2)cc(OC)c1OC	0	-4.7	0	0
NC1=NC[C@H](Cc2ccccc2)N1CCCCC1CCCCC1	-	-5.8	-	0
CC(C1CC2CCC1C2)n1c(-c2ccco2)n[nH]c1=S (configuration not stated)	0	-5.5	0	0
CC(=O)Nc1ccc(S(=O)(=O)N2CCC(c3nnc(-c4ccc(C)cc4)o3)CC2)cc1	0	0	0	0
COc1cccc(C2NC(=O)NC(C)=C2C(=O)OCC2CCCCC2)c1 (configuration not stated)	0	0	0	0
